The values below come from PubChem BioAssay (Tox21).

Results filed as inconclusive are left out. Where a call stands in place of a potency, no number is given. The source made the active and inactive calls. Calls come from the whole dose curve; as a rule, active = well fitted inhibition curve with a large enough effect in the signal ratio in the repeat runs (not every such curve was filed as active); inconclusive = weak or mixed curves, or effect the other way; inactive = no such curve, though single readings can be large or run the other way; the % refers to the signal ratio.
Potency is the fitted concentration of half-maximal effect.

For the experiment, the target named is Glucocorticoid receptor (Homo sapiens) (UniProt P04150). Briefly: qHTS assay to identify small molecule antagonists of the glucocorticoid receptor (GR) signaling pathway (AID 720692). Particulars: GR-bla HeLa, beta-lactamase FRET ratio, dexamethasone-stimulated, 18 h; series mostly up to 58.5 µM. Put shortly: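 HeLa GR-bla cells; cmpd + dex 5 nM final, 18 h 37 C; LiveBLAzer B/G FRET substrate 2 h RT; fluorescence intensity read. Antagonist mode, qHTS.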
Glucocorticoid receptor (Homo sapiens), sequence (P04150 whole entry, looked up): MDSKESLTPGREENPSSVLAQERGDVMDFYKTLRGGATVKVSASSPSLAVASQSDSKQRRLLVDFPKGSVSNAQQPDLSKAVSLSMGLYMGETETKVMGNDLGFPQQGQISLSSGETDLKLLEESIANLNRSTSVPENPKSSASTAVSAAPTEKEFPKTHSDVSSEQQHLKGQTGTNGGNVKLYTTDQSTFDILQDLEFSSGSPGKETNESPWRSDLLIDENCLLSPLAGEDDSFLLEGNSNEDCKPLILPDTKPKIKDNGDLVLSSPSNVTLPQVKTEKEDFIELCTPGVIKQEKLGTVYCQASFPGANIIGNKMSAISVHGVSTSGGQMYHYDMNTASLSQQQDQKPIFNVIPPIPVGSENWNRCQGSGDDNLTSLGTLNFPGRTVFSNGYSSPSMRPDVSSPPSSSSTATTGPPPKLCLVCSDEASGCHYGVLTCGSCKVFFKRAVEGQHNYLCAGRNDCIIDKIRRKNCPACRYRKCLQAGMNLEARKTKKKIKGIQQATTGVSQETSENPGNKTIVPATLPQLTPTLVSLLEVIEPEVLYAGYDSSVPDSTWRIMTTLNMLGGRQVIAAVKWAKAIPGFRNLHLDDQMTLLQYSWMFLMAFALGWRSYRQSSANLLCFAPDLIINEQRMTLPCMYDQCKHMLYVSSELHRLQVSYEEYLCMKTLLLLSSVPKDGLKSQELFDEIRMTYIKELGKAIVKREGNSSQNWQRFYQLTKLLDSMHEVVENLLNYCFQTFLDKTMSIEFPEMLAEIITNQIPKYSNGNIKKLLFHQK
Take `O=C(NC(=O)c1c(F)cccc1F)Nc1ccc(OC(F)(F)C(F)OC(F)(F)F)c(Cl)c1` (centres undefined): the Potency result is “inactive”.
On to `O=C1c2ccccc2C(=O)C1C(=O)C(c1ccccc1)c1ccccc1`, for which the Potency is 21.3 µM (active).
For the compound `O=C1CN=C(c2ccccc2)c2cc(Cl)ccc2N1CC1CC1`, the Potency was 45.8 µM (active).
On to `OC(c1ccc(Cl)cc1)(c1ccc(Cl)cc1)c1cccnc1`, for which the Potency was 49 µM (active).
As for `COC(=O)C(Br)CBr` (centres undefined), the Potency result is “inactive”.
With `O=C(O)C(F)(F)C(F)(F)C(F)(F)C(F)(F)C(F)(F)C(F)(F)C(F)(F)C(F)(F)C(F)(F)F`, the Potency result was “inactive”.
The value for `O=C(Nc1ccccc1)Nc1ccnc(Cl)c1` was 54.9 µM (active); that for `O=[N+]([O-])c1cc(C(F)(F)F)cc([N+](=O)[O-])c1Cl` was “inactive”.
With `O=C(O)CC(Cl)C(=O)O` (centres undefined), the Potency entry was “inactive”.
